{"source": "PubChem BioAssay (Tox21)", "note": "Records with an inconclusive call do not appear. Entries that show only a call come without a potency. Unmarked numbers belong to inactive results. Active and inactive are the calls of the source. Calls come from the whole dose curve; as a rule, active = well fitted cell-killing curve with a large enough effect in the repeat runs; inconclusive = weak or mixed curves; inactive = flat fitted curve, though single readings scatter. Potency is the fitted concentration of half-maximal effect."}
{"assay": "qHTS assay to identify small molecule antagonists of the estrogen related receptor (ERR) signaling pathway from Tox21 library - cell viability counter screen (AID 1224834); note: nearly all actives have a fitted effect of over 30% in size", "settings": "ERR reporter cells viability, CellTiter-Fluor, 17.5 h; series mostly up to 92.4 µM", "from_the_text": "National Center for Advancing Translational Sciences [NCATS]\nNIH Chemical Genomics Center [NCGC]\nU.S. Environmental Protection Agency [EPA]\nNational Institutes of Environmental Health Sciences [NIEHS]\nNational Toxicology Program [NTP]\nU.S. Food and Drug Administration [FDA]\nEstrogen related receptors (ERRs), the first orphan nuclear receptors discovered, play an important role in the control of cellular energy metabolism. ERRs are required for high-energy production in response to the environmental challenges. ERR-alpha was also identified as an adverse marker for breast cancer progression; ERR-alpha-positive tumors have a poor prognosis. To screen and to identify environmental compounds that perturb the ERR signaling pathways could provide valuable information for potential therapeutic or preventive measures in the treatment of metabolic disease. To differentiate true ERR antagonists or agonist from cytotoxic substances, the assay is multiplexed with cell viability assay.\nTox21 Assay Protocol Summary:\nThe ERR cells were dispensed at 2,000 cells/5 ul/well in 1536-well white plates using a Multidrop dispenser. After the assay plates were incubated at a 37 C/5% CO2 incubator for 6 hours, 23 nL of compounds dissolved in DMSO, positive and negative controls or DMSO only was transferred to the assay plate by a pin tool. The plates were incubated at 37 C for 17.5 hours. 1 ul/well of CellTiter-Fluor reagent was added into the assay plates using a Flying Reagent Dispenser. After 30-minute incubation at 37 C/5% CO2, the fluorescence intensity in the plates was measured using a ViewLux plate reader."}
{"smiles": "OC(CCCN1CCCCC1)(c1ccccc1)c1ccccc1", "Potency": "inactive"}
{"smiles": "O=C1OCCN1/N=C/c1ccc([N+](=O)[O-])o1", "Potency": "inactive"}
{"smiles": "CC(CCc1ccc2c(c1)OCO2)NN", "note": "(stereo not given)", "Potency": "inactive"}
{"smiles": "Nc1nccs1", "Potency": "inactive"}
{"smiles": "O=C(O)c1cccc(O)c1", "Potency": "inactive"}
{"smiles": "Cc1cc(C(=C2C=CC(=Nc3ccc(S(=O)(=O)O)cc3S(=O)(=O)O)C=C2)c2ccc(Nc3ccc(S(=O)(=O)O)cc3)cc2)ccc1N", "Potency": "inactive"}
{"smiles": "CN(C)CCOC1=Cc2ccccc2Sc2ccc(Cl)cc21", "Potency": "inactive"}
{"smiles": "Cn1c(=O)c2c(ncn2CC(=O)O)n(C)c1=O", "Potency": "inactive"}
{"smiles": "Brc1cc(-c2ccc(Br)c(Br)c2Br)cc(Br)c1Br", "Potency": "inactive"}
{"smiles": "Fc1c(F)c(F)c(Br)c(F)c1F", "Potency": "inactive"}
{"smiles": "CC(C)OCC1CO1", "note": "(stereo not given)", "Potency": "inactive"}
{"smiles": "CCNC(=O)N1CCN(CCCC(c2ccc(F)cc2)c2ccc(F)cc2)CC1", "Potency": "18.8 µM (active)"}
{"smiles": "CCCCC(CC)CNCC(CC)CCCC", "note": "(stereo not given)", "Potency": "inactive"}
{"smiles": "O=c1[nH]c2ccc(S(=O)CCN3CCC(Cc4ccc(F)cc4)CC3)cc2o1", "note": "(stereo not given)", "Potency": "inactive"}
{"smiles": "O=C(Nc1ccccc1)Nc1ccccc1", "Potency": "inactive"}
{"smiles": "CCc1nn(CCCN2CCN(c3cccc(Cl)c3)CC2)c(=O)n1CCOc1ccccc1", "Potency": "29.8 µM (active)"}
{"smiles": "CCOCCn1c(C2CCN(CCc3ccc(C(C)(C)C(=O)O)cc3)CC2)nc2ccccc21", "Potency": "inactive"}
{"smiles": "C[C@@H]1C[C@H]2[C@@H]3CCC4=CC(=O)C=C[C@]4(C)[C@@]3(F)[C@@H](O)C[C@]2(C)[C@H]1C(=O)CO", "Potency": "inactive"}
{"smiles": "Cc1ccc(/C=N/n2c(-c3ccccc3)csc2=S)cc1", "Potency": "inactive"}
{"smiles": "N#C[C@@H]1C[C@@H]2C[C@@H]2N1C(=O)[C@@H](N)C12CC3CC(CC(O)(C3)C1)C2", "Potency": "inactive"}
{"smiles": "COc1ccc(CCC(=O)c2c(O)cc(O[C@@H]3O[C@H](CO)[C@@H](O)[C@H](O)[C@H]3O[C@@H]3O[C@@H](C)[C@H](O)[C@@H](O)[C@H]3O)cc2O)cc1O", "Potency": "inactive"}
{"smiles": "CNC(=O)N(c1ccccc1)c1ccccc1", "Potency": "inactive"}
{"smiles": "Oc1cc(O)c(Cl)cc1Cl", "Potency": "inactive"}
{"smiles": "CN1Cc2cc(C(=O)N3CCC(C4CCNCC4)CC3)ccc2N[C@@H](CC(=O)O)C1=O", "Potency": "inactive"}
{"smiles": "CCCOC(=O)c1ccc(C(=O)OCCC)nc1", "Potency": "inactive"}
{"smiles": "CCC(C(=O)OCCOCCN(CC)CC)c1ccccc1", "note": "(stereo not given)", "Potency": "inactive"}
{"smiles": "CC1=C(C=O)C(C)(C)CCC1", "Potency": "inactive"}
{"smiles": "C[C@@H]1C[C@H]2[C@@H]3CCC4=CC(=O)C=C[C@]4(C)[C@@]3(F)[C@@H](O)C[C@]2(C)[C@@]1(O)C(=O)CO", "Potency": "inactive"}
{"smiles": "CC1(C)C2=CCCC(C)(C)[C@]23CC[C@H]1C3", "Potency": "inactive"}
{"smiles": "CC(CCO)CCc1ccccc1", "note": "(stereo not given)", "Potency": "inactive"}
{"smiles": "CN1CCN(c2c(F)cc3c(=O)c(C(=O)O)cn4c3c2OCN4C)CC1", "viability change, negative = cytotoxic": "6.99% [at 19 µM]"}
{"smiles": "OC/C(Br)=C(\\Br)CO", "Potency": "inactive"}
{"smiles": "Nc1ccc(S(=O)(=O)O)c(N)c1", "Potency": "inactive"}
{"smiles": "CC(C)C(=O)O", "Potency": "inactive"}
{"smiles": "CCCC(=O)O[C@]1(C(=O)COC(=O)CC)CC[C@H]2[C@@H]3CCC4=CC(=O)CC[C@]4(C)[C@H]3[C@@H](O)C[C@@]21C", "viability change, negative = cytotoxic": "2.61% [at 19 µM]"}
{"smiles": "O=S(=O)(c1ccccc1)c1ccc(Cl)cc1", "Potency": "inactive"}
{"smiles": "CCN(Cc1cccc(S(=O)(=O)O)c1)c1ccc(C(=C2C=CC(=[N+](CC)Cc3cccc(S(=O)(=O)[O-])c3)C=C2)c2ccccc2)cc1", "Potency": "inactive"}
{"smiles": "Nc1ccc(C(=O)OCCCOC(=O)c2ccc(N)cc2)cc1", "Potency": "inactive"}
{"smiles": "COC(=O)c1cc(Cl)ccc1NS(=O)(=O)C(F)(F)F", "Potency": "inactive"}
{"smiles": "Fc1ccccc1[C@@H](F)COC1CCC(Nc2ncnc3[nH]ncc23)CC1", "note": "(stereo not given in full)", "Potency": "30.6 µM (active)"}
